SMILES strings stand for the structures. This is one part of the list. Records with an inconclusive call do not appear. A number with no mark means an inactive call. Calls of active or inactive are those of the source. Calls follow the shape of the dose curve; as a rule, active = well fitted inhibition curve with a large enough effect; inconclusive = small, poorly fitted or top-dose-only effect; inactive = no such curve, though single readings can be large or run the other way.

The assay in a line: qHTS of pediatric cancer cell lines to identify multiple opportunities for drug repurposing: Orthogonal 3D viability screen for MG 63 (6-TG R) cells. As to conditions: MG-63 (6-TG R) 3D spheroid viability, PI/Hoechst imaging, 72 h; series mostly up to 30.7 µM; activity, negative = reduced viability: at the top concentration. The text has this:
Drug repurposing or repositioning has been offered as a strategy for drug development in oncology programs. This approach has special potential for childhood cancers and other rare or orphan diseases, where the expected return on new drug development has been a disincentive to pharmaceuticals. […] In this project we exploit the poly-pharmacology of drugs to discover new indications via phenotypic screening of a panel of 19 well-characterized cell lines derived from solid tumors seen in children and adolescents. The goal is to identify approved drugs with previously unrecognized anticancer properties that has the potential to reveal new mechanisms and biological processes involved in carcinogenesis or drug resistance. We employed a titration-based paradigm (quantitative high-throughput screening or qHTS), where all compounds were tested at multiple concentrations for their effect on cell viability. Concentration-response curves (CRCs) were derived directly from the primary screen, and both potency and efficacy values were used to identify compounds with robust bioactivity profiles. […] These two assays will be used to validate active compounds and assess the correlation of compound's potency in 2D vs 3D cultures on selected cell lines. Assay Submitter: Nathalia J. Martinez, National Center for Advancing Translational Sciences, National Institutes of Health, Rockville, MD, USA; email: natalia.martinez@nih.gov Shen, M et al. Quantitative high-throughput phenotypic screening of pediatric cancer cell lines identifies multiple opportunities for drug repurposing. Oncotarget 2017 Dec 19;9(4):4758-4772. PMID 29435139.
The cells were obtained from University of North Carolina (UNC), Pediatric Preclinical Testing Program (PPT), and Coriell Institute (CI). qHTS viability in 3D culture: Cells were assayed in phenol red-free growth media at a density of 1,000 cells/well, with the exception of Daoy, and SH-N-SH which were assayed at 1,500 cells/ well. Thirty muL of cells were dispensed into 384-well, ULA, round bottom plates (Corning) using a Multidrop dispenser. […] Spheroid viability was first determined by high-content imaging using Hoechst 33342 and Propidium Iodide (PI, ThermoFisher Scientific), followed by addition of CellTiter-Glo 3D (Promega). […] Plates were incubated for 30 min at RT on a VWR microplate shaker (300 rpm) and analyzed for luminescence intensity using a ViewLux High-throughput CCD imager equipped with clear filters. […] The data were exported to Excel, and the average fluorescent intensities were used to calculate the ratio of PI over Hoechst, which was used to quantify viability. […]
For `CC(NCc1ccc2c(c1)nc(NC(=O)c1ccc(-c3cn[nH]c3)s1)n2CC(C)(C)O)C(C)(C)C` (centres undefined), the Potency was 0.722 µM (active).
As for `CC[C@]1(O)C[C@@H]2CN(CCc3c([nH]c4ccccc34)[C@@](C(=O)OC)(c3cc4c(cc3OC)N(C)[C@H]3[C@@](O)(C(=O)OC)[C@H](OC(C)=O)[C@]5(CC)C=CCN6CC[C@]43[C@@H]65)C2)C1`, the “activity, negative = reduced viability” value was 12%.
As to `CC[C@H]1CN2CCc3cc(OC)c(OC)cc3[C@@H]2C[C@@H]1C[C@H]1NCCc2cc(OC)c(OC)cc21`, the Potency is 0.81 µM (active).
Take `COc1c(C)c2c(c(O)c1C/C=C(\C)CCC(=O)O)C(=O)OC2`: the Potency is 0.909 µM (active).

Source of the values: PubChem BioAssay AID1347140 (National Center for Advancing Translational Sciences (NCATS), 2019).
